Molecules are shown by their SMILES. A number with no mark means an inactive call. Inconclusive results are not listed. Calls of active or inactive are those of the source. Unless noted, calls come from the whole dose curve; as a rule, active = well fitted curve in the direction sought with a large enough effect in the repeat runs; inconclusive = weak or mixed curves; inactive = no such curve, though single readings can be large; an effect the other way counts as inactive or inconclusive.

The target of test [1] is Progesterone receptor (Homo sapiens) (UniProt P06401). Description: qHTS assay to identify small molecule agonists of the progesterone receptor (PR) signaling pathway (AID 1346784; calls by dose curve; note: nearly all actives have a fitted effect of over 30% in size). The procedure, abridged:
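HEK 293T PR-UAS-bla reporter cells, 2% charcoal-stripped FBS; 6 hr settle at 37C/5% CO2, compound (DMSO) 16 hr, LiveBLAzer B/G FRET substrate 2 hr RT, fluorescence intensity read.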
For orientation: Quantitative high-throughput screening tests each substance at several concentrations.

Test [2] can be described thus: qHTS assay to identify small molecule antagonists of the progesterone receptor (PR) signaling pathway - cell viability counter screen (AID 1346798). Note: series mostly up to about 92 µM; nearly all actives have a fitted effect of over 50% in size. A digest of the protocol: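 Luminescence readout (CellTiter-Glo, 30 min, RT) of viability in PR-UAS-bla HEK293T cells exposed to compound and R5020 agonist for 16 hr at 37C, 5% CO2; run in the same wells as the beta-lactamase reporter read.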

Test [3] is described as follows: qHTS assay to identify small molecule agonists of the progesterone receptor (PR) signaling pathway - cell viability counter screen (AID 1346799; calls by dose curve; note: nearly all actives have a fitted effect of over 45% in size). A digest of the protocol:
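HEK293T PR-UAS-bla, 3,000 cells/well, 2% charcoal-stripped FBS; 6 h settle, compound 16 h at 37C/5% CO2; LiveBLAzer 2 h RT, then CellTiter-Glo 30 min RT, luminescence read.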

Test [4] in a line: qHTS assay to identify small molecule antagonists of the TGF-beta/Smad signaling pathway - cell viability counter screen (AID 1346824). Note: nearly all actives have a fitted effect of over 50% in size. A digest of the protocol:
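SBE-bla HEK 293T cells, incubated overnight, then compound plus 0.25 ng/mL TGF-beta1 (stock added) for 5 hr at 37 C. Viability was read in the same wells by CellTiter-Glo luminescence after 30 min at room temperature.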

A short description of test [5]: qHTS assay to identify small molecule agonists of the TGF-beta/Smad signaling pathway - cell viability counter screen (AID 1346829). Note: top concentration of the series differs between compounds; nearly all actives have a fitted effect of over 45% in size. The procedure, abridged: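 Tox21 qHTS format: SBE-bla HEK 293T cells treated with DMSO-dissolved compounds for 5 hr; CellTiter-Glo luminescence after 30 min at room temperature.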
Test [6] in a line: qHTS assay to identify small molecule agonists of the TGF-beta/Smad signaling pathway (AID 1346859; active = well fitted activation curve with a large enough effect in the signal ratio in the repeat runs, not every such curve was filed as active; the % refers to the signal ratio; note: series mostly up to about 77 µM). A digest of the protocol:
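Read-out: fluorescence at 460 and 530 nm (405 nm excitation) after a 2 hr room-temperature incubation with beta-lactamase FRET substrate. SBE-bla HEK 293T cells had been treated with test compounds for 5 hr at 37 C.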

Test [7] addresses Thyrotropin-releasing hormone receptor (Homo sapiens) (UniProt P34981). Description: qHTS assay to identify small molecule antagonists of the thyrotropin-releasing hormone receptor (TRHR) signaling pathway (AID 1346877; active = well fitted inhibition curve with a large enough effect in the repeat runs, not every such curve was filed as active; note: series mostly up to about 51 µM). A digest of the protocol:
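TRHR-expressing HEK293 cells were seeded, cultured 18 h at 37 °C, then loaded with calcium dye for 2 h. Compounds were pre-incubated 5 min at room temperature before 1 nM TRH (final) was added, and kinetic fluorescence was recorded for 3 min.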

Test [8] has the same target. Nature of the test: qHTS assay to identify small molecule agonists of the thyrotropin-releasing hormone receptor (TRHR) signaling pathway (AID 1346891; calls by dose curve; note: series mostly up to about 58 µM). The procedure, abridged:
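HEK293/TRHR cells, 1500 per well, 18 h 37 °C; Ca dye 2 h 37 °C; pin-tool compound addition (agonist mode); kinetic fluorescence 3 min, 1 s reads; 15 concentrations, triplicate.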

Test [9] can be described thus: Human pregnane X receptor (PXR) small molecule agonists, qHTS cell viability counter screen (AID 1346977). Note: nearly all actives have a fitted effect of over 50% in size. A digest of the protocol: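 Fluorescence read-out (CellTiter-Fluor) of viability in PXR-Luc HepG2 cells, multiplexed with the luciferase agonist read. Compounds in DMSO added after 5hr plating; 24hr total exposure at 37C, 5% CO2.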
Test [10] in a line: Caspase-3/7 induction in CHO-K1 cells by small molecules, qHTS cell viability counter screen (AID 1346979). Note: nearly all actives have a fitted effect of over 35% in size. The procedure, abridged: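 CHO-K1 wt, 1,500 cells/well; 5hr pre-incubation 37C/5% CO2; compound pin transfer (DMSO); 16hr exposure; CellTiter-Fluor added, 1hr, fluorescence read.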
The nature of test [11]: Caspase-3/7 induction in CHO-K1 cells by small molecules, qHTS assay (AID 1346980). Note: nearly all actives have a fitted effect of over 15% in size. The procedure, abridged:
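Wild-type CHO-K1 cells exposed to compounds for 17hr at 37 C, 5% CO2. Caspase-3/7 activity then measured by Caspase-Glo 3/7 luminescence after 30min at room temperature.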

Test [12] in a line: Caspase-3/7 induction in HepG2 cells by small molecules, qHTS cell viability counter screen (AID 1346981). Note: series mostly up to about 92 µM; nearly all actives have a fitted effect of over 30% in size. The procedure, abridged:
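Wild-type HepG2 cells (2,000/well) were allowed to settle for 5 hr at 37 C, 5% CO2, then dosed with compounds in DMSO by pin transfer. After 16 hr at 37 C, CellTiter-Fluor was added and fluorescence read 1 hr later.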

The target of test [13] is Nuclear receptor subfamily 1 group I member 2 (Homo sapiens) (UniProt O75469). Description: Human pregnane X receptor (PXR) small molecule agonists, qHTS assay (AID 1346982). Note: nearly all actives have a fitted effect of over 35% in size. Note: potency is the fitted concentration of half-maximal effect. The procedure, abridged: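 PXR-Luc HepG2 cells (CYP3A4 promoter-driven luciferase) were seeded in medium with 5% charcoal-stripped FBS, left 5 hr at 37 C, then exposed to compounds in DMSO for 24 hr. Luminescence was read after ONE-Glo addition.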

Test [14] deals with Nuclear receptor subfamily 1 group I member 2 (Rattus norvegicus) (UniProt Q9R1A7). Description: Rat pregnane X receptor (rPXR) activation by small molecules, qHTS assay (AID 1346983). Note: nearly all actives have a fitted effect of over 20% in size. To be noted: rPXR luciferase reporter cells, One-Glo luminescence, 24 h; max activation: hits give high values. The procedure, abridged: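 Cell-based rPXR activation assay: rPXR cells, 2,000 per well, rested 5hr at 37 C, then exposed to compounds in DMSO for 24 hr at 37 C. Luciferase activity read by One-Glo luminescence after 30 min at room temperature.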

The target of test [15] is Nuclear receptor subfamily 1 group I member 2 (Homo sapiens) (UniProt O75469). Description: CYP3A4 induction through human pregnane X receptor (PXR) by small molecules, qHTS assay (AID 1346984). Note: nearly all actives have a fitted effect of over 40% in size. A digest of the protocol:
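DPX-2 cells (HepG2 co-transfected with PXR and CYP3A4 promoter-luciferase) treated with compounds 24 h at 37C; luciferin-IPA CYP3A4 substrate 3uM final added for 3 h, then One-Glo; luminescence read. qHTS format.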

Test [16] has the same target. Nature of the test: Human pregnane X receptor (PXR) activation by small molecules, qHTS assay (AID 1346985). Note: nearly all actives have a fitted effect of over 40% in size. A digest of the protocol:
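DPX-2 cells (HepG2 co-transfected with a PXR response element and a CYP3A4-promoter luciferase construct) were seeded at 2,000 per well, rested 5 hr at 37C, then exposed to DMSO-dissolved compounds for 24 hr. Activation was read as luciferase luminescence.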

Test [17] concerns the target Cytochrome P450 2D6 (Homo sapiens) (UniProt P10635). Description: Cytochrome P450 Family 2 Subfamily D Member 6 (CYP2D6) small molecule antagonists: luciferase reporter qHTS assay (AID 1671196). Note: nearly all actives have a fitted effect of over 50% in size. Note: potency is the fitted concentration of half-maximal effect. The procedure, abridged: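 CYP2D6 enzyme–substrate mix was held with compound for 10 min at room temperature, then NADPH regeneration solution was added and the reaction ran 1 h at room temperature. Luciferin product was detected by luminescence after 20 min with detection reagent.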
(Reporter assays use an easily measured gene product as a stand-in for the process of interest.)

Test [18] concerns the target Cytochrome P450 2C19 (Homo sapiens) (UniProt P33261). Nature of the test: Cytochrome P450 Family 2 Subfamily C Member 19 (CYP2C19) small molecule antagonists: luciferase reporter qHTS assay (AID 1671197). Note: nearly all actives have a fitted effect of over 65% in size. Note: potency is the fitted concentration of half-maximal effect. The procedure, abridged:
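Relative luminescence units recorded 20 min after the detection reagent stopped a 1 h, 37C CYP2C19 reaction on proluciferin substrate, which was started by NADPH regeneration following 10 min room-temperature compound preincubation; ketoconazole positive control.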

Test [19] can be described thus: Caspase-3/7 induction in HepG2 cells by small molecules, qHTS assay (AID 1346978). Note: nearly all actives have a fitted effect of over 15% in size. A digest of the protocol:
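Wild-type HepG2 cells, 2,000/well, settled 5 hr at 37 C and 5% CO2, then compound-treated for 17 hr; caspase-3/7 activity read by luminescent Caspase-Glo 3/7 after 30 min at room temperature.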

Test [20] deals with Progesterone receptor (Homo sapiens) (UniProt P06401). Description: qHTS assay to identify small molecule antagonists of the progesterone receptor (PR) signaling pathway (AID 1346795; active = well fitted inhibition curve with a large enough effect in the signal ratio in the repeat runs, not every such curve was filed as active; the % refers to the signal ratio). The procedure, abridged: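 Beta-lactamase reporter, HEK293T PR-UAS-bla line; 2% charcoal-stripped FBS; 6 hr pre-incubation, 37C/5% CO2. Compound + R5020 1 nM final, 16 hr. LiveBLAzer B/G FRET substrate, 2 hr RT; fluorescence intensity read.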
% is set by controls: 0 for no effect and ±100 for the full control effect.

Sequence of Thyrotropin-releasing hormone receptor (Homo sapiens) (P34981 whole entry, looked up): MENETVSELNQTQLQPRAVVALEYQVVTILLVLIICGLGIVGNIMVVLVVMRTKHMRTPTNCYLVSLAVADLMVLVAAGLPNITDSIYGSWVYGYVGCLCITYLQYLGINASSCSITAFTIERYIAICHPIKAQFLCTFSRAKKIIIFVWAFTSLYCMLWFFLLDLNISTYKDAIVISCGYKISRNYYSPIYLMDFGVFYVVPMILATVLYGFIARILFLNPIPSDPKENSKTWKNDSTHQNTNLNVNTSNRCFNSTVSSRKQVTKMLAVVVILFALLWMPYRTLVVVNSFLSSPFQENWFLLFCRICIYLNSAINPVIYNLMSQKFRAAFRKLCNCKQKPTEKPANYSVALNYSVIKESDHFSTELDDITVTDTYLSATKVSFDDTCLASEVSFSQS
Sequence of Progesterone receptor (Homo sapiens) (P06401 whole entry, looked up): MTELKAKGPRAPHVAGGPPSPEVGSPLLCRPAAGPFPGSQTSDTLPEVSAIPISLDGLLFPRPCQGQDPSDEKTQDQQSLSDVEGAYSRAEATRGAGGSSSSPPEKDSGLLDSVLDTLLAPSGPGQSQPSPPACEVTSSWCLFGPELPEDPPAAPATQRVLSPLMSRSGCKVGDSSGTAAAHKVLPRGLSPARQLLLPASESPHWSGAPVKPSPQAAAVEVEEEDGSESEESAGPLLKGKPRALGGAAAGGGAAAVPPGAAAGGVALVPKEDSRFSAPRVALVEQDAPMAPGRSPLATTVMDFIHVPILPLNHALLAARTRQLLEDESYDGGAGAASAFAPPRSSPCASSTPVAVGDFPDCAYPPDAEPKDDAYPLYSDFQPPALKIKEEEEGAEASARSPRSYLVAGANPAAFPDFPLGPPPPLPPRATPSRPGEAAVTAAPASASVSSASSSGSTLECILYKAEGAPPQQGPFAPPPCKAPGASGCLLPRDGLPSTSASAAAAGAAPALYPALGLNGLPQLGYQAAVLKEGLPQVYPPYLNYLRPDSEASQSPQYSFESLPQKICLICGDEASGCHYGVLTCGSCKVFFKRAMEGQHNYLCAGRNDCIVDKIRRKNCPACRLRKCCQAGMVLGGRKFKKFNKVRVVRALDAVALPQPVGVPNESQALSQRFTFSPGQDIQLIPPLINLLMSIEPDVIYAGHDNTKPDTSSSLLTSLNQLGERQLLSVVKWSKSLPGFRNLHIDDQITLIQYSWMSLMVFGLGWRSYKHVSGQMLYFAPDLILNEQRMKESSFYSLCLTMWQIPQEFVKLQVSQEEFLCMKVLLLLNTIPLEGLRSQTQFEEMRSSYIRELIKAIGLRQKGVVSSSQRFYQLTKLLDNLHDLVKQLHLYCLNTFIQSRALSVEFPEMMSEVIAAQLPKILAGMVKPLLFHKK
Sequence of Nuclear receptor subfamily 1 group I member 2 (Homo sapiens) (O75469 whole entry, looked up): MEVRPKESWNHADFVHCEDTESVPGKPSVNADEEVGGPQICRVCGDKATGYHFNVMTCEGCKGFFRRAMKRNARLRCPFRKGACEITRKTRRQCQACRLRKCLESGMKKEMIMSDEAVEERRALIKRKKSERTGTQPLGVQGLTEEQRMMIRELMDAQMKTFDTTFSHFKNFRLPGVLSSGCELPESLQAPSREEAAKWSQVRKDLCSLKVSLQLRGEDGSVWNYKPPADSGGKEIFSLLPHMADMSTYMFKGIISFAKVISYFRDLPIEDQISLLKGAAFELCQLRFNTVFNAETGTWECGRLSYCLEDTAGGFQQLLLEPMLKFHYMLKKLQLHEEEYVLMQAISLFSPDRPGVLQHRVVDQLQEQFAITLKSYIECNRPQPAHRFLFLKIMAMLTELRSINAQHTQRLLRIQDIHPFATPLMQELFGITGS
Sequence of Cytochrome P450 2C19 (Homo sapiens) (P33261 whole entry, looked up): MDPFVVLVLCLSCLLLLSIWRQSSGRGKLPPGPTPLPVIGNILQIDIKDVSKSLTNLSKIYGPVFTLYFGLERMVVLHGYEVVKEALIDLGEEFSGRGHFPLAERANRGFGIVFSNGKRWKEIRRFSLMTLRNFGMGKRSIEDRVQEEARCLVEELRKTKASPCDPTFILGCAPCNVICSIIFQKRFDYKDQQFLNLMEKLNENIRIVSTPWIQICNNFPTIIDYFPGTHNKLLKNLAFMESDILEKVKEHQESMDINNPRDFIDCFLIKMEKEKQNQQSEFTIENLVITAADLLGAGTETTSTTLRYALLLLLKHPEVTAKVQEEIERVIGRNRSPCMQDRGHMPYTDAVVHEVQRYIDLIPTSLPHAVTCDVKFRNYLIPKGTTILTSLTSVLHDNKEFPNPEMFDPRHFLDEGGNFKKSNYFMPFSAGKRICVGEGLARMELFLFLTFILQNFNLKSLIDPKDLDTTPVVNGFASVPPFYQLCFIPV
Sequence of Cytochrome P450 2D6 (Homo sapiens) (P10635 whole entry, looked up): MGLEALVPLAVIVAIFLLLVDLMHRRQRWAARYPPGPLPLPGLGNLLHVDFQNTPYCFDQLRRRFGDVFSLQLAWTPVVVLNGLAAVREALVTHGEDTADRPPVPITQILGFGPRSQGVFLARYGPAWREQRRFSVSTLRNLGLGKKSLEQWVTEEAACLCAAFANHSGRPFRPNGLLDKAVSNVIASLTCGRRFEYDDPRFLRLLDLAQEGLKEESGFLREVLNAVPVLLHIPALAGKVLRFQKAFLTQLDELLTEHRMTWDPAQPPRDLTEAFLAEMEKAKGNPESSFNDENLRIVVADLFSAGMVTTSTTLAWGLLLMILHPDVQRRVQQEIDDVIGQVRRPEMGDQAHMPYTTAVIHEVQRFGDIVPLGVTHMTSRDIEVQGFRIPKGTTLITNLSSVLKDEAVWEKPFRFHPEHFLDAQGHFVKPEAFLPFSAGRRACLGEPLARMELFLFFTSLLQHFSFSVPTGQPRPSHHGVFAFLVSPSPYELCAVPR
Sequence of Nuclear receptor subfamily 1 group I member 2 (Rattus norvegicus) (Q9R1A7 whole entry, looked up): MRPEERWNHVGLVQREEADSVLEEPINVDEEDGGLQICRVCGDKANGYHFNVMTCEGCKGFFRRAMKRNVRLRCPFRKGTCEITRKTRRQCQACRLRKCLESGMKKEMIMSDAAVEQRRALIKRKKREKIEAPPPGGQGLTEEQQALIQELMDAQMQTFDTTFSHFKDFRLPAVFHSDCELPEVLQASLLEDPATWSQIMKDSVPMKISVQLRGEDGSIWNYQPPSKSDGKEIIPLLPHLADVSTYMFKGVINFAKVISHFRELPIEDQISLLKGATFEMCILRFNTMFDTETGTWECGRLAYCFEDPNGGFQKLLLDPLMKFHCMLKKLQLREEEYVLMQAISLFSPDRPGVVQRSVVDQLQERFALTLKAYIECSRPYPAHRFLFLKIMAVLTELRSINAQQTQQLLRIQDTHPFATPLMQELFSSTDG

As for `CCCCCC(C)N` (stereo not given), the Potency result in [1], in test [2], in [3], in test [8], in test [9] and in test [10] was “inactive” throughout. In addition, the Potency result in test [12], in [13], in [15], in [16], in test [17] and in test [18] was “inactive” in each case. The result in test [4], in test [5], in test [6], in test [7] and in test [11] was inactive. For the same molecule, the max activation in test [14] was -3.3%.

For `NC(CCC(=O)O)C(=O)O` (stereo not given), the Potency entry in test [1], in [2], in test [3], in test [8], in test [9] and in test [10] was “inactive” each time. Besides, the Potency result in test [12], in [13] and in test [18] was “inactive” throughout. Also, the call in [4], in test [5], in test [6], in test [7], in test [19] and in [11] was inactive. Besides, in test [17], the Potency was 31 µM (active).

In the case of `O=Cc1cccc(Br)c1`, the Potency entry in [1], in test [2], in test [3], in [8], in [9] and in test [10] was “inactive” each time. Also, the Potency entry in test [12] and in test [13] was “inactive” in each case. For the same molecule, the molecule was called inactive in test [4], in test [5], in [6], in [7] and in test [19]. For the same molecule, the Potency in test [18] is 18.3 µM (active).

On to `O=C1c2ccccc2C(=O)c2cc(O)ccc21`, for which the Potency result in test [1], in [20] and in test [10] was “inactive” throughout. Besides, the result in [4], in test [5], in test [6], in test [19] and in test [11] was inactive. For the same molecule, the Potency in test [13] is 17.2 µM (active); in [18] it was 22.5 µM (active).

For `CCOC(=O)COc1cc(-n2ncc(C(F)(F)F)c(C)c2=O)c(F)cc1Cl`, the Potency entry in [1], in test [2], in [3], in [8], in test [9] and in test [10] was “inactive” throughout. For the same molecule, in [12], the Potency result is “inactive”. The outcome in test [4], in test [5], in test [7], in test [19] and in test [11] was inactive. In addition, the Potency in test [17] is 63.3 µM (active); in test [18], 35.6 µM (active).

`C=CCCCCCCCCC(=O)OCC`: the Potency entry in test [1], in test [2], in test [3], in test [9], in [10] and in test [12] was “inactive” each time. The Potency result in test [13] and in test [18] was “inactive” each time. The result in test [4], in [5], in test [6], in test [19] and in test [11] was inactive.

As for `Nc1ccn([C@@H]2O[C@H](CO)[C@@H](O)[C@@H]2O)c(=O)n1`, the Potency entry in [1], in test [20], in test [3], in test [8], in [9] and in [10] was “inactive” throughout. The Potency result in [12], in [13] and in test [17] was “inactive” each time. For the same molecule, the call in [4], in test [5], in test [6], in test [7], in test [19] and in test [11] was inactive.

The record behind these values is PubChem BioAssay (Tox21).
